# Compound activity deposited in PubChem BioAssay by National Center for Advancing Translational Sciences (NCATS).
# D2 antag: antagonizes the human D2 dopamine receptor; P14416; HEK293 TREx D2 cells, calcium flux, dopamine EC80; inhibition, % at 10 µM; 340,000 compounds, 2% hits; AID 485344; in the data active = inhibition above about 30%; inactive = below that, where a call was filed; also: 0% is about no effect
#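 In this primary screen, negative modulation is detected by tracking calcium flux after an EC80 dopamine challenge in inducible HEK293 T-REx D2 cells preexposed to test compound for 180 s.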
# D2 PAM-1: positive allosteric modulators of human D2 dopamine receptor; P14416; DiscoveRx D2 beta-arrestin cells, luminescence, 90 min; 100% = 57 uM dopamine signal; potentiation, % (no concentration beside the values); 360,000 compounds, 0.23% hits; in the data active = potentiation above about 50%; inconclusive = mostly about 30% to 49%
#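 D2 cells co-treated with compound plus 50 nM dopamine (EC20) for 90 min at 37 deg C to detect potentiation. Beta-arrestin recruitment was read as enzyme-fragment luminescence after 1 h at ambient temperature. Full response was set by 57 uM dopamine.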
# D2 ag-1: activates the human D2 dopamine receptor; P14416; HEK293 T-REx D2 cells, calcium flux agonist mode; activation, % at 2 µM; 340,000 compounds, 0.53% hits;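 active = activation over 3 SD above normal in the single-dose calcium agonist read, cut at about 30% in these data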; also: 0% is about no effect
#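 Tetracycline-induced HEK293 Trex cells with D2 receptor force-coupled to calcium signaling, plated overnight at 30 C and loaded with no-wash calcium dye. Calcium flux read kinetically for 180 s after compound addition; responses flag agonists.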
# D2 PAM-2: positive allosteric modulators of human D2 dopamine receptor; P14416; HEK293 T-REx D2, calcium flux, EC20 dopamine potentiation; potentiation, % at 10 µM; 340,000 compounds, 0.34% hits; AID 485347;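 active = potentiation over 3 SD above the plate norm, cut at about 30% in these data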; also: 0% is about no effect
#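 Using a no-wash calcium dye in inducible, force-coupled HEK293 Trex cells expressing D2, we tracked fluorescence each second for 180 s after compound, then for 180 s after EC20 dopamine to detect augmented signalling.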
# D2 ag-2: human D2 receptor agonism in beta-arrestin assay; P14416; DiscoveRx PathHunter D2 beta-arrestin, luminescence, 90 min; 100% = 57 uM dopamine signal; activation, % (concentration not given with the values); 360,000 compounds, 0.084% hits; in the data active = activation above about 40%; inconclusive = between about 15% and that limit
#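 Agonist mode: compounds alone added to overnight-plated D2 PathHunter cells for 90 min at 37 C, with 57 uM final dopamine (EC100) defining full response. Beta-arrestin recruitment detected by chemiluminescent reagent, read after 1 h at ambient temperature.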
# D3 ag: confirmation of human D3 dopamine receptor agonists, beta-arrestin. Potency, µM (titrated, usually from 76.9 µM), for the others: at the top dose activation, most hits filed as activators. 2,300 compounds, 4% hits. shares compounds with D2 ag-1. DiscoveRx D3 beta-arrestin cells, luminescence, 90 min;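 also: potency is read from the fitted curve at half-maximal effect; 100% = dopamine control response; nearly all actives have a fitted effect of over 70% in size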
# Target sequence (P35462 whole entry, looked up): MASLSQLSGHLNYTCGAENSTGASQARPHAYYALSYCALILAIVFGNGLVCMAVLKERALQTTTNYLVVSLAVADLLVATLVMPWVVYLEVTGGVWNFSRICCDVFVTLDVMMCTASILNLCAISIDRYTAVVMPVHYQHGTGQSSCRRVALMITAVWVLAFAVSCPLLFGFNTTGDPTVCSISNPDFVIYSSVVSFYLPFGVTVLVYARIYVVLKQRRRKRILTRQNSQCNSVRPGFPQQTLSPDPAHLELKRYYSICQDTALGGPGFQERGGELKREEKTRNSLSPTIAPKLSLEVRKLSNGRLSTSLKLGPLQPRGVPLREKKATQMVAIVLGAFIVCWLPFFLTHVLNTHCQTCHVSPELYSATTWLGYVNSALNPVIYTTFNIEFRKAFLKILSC
# D2 ag-3: D2 receptor agonism, beta-arrestin counterscreen; shares compounds with D2 ag-1; DiscoveRx PathHunter D2 beta-arrestin, luminescence, 90 min; response scale: percent relative to full dopamine signal; Potency, µM (series often up to 76.9 µM), for inactives: at the highest dose activation, hits mostly activators; 2,300 compounds, 5.9% hits; AID 720507; also: potency is read from the fitted curve at half-maximal effect; % of control where 0% means no effect; nearly all actives have a fitted effect of over 70% in size
# * hit, by the source's call; ? = inconclusive; . = no result shown. Shown are actives, neighbours in structure and some others; about 2.4% of the full set was active somewhere. Unless noted, calls follow the shape of the dose curve; as a rule, active = well fitted activation curve with a large enough effect; inconclusive = small, poorly fitted or top-dose-only effect; inactive = flat fitted curve, though single readings scatter.
SMILES,D2 antag,D2 PAM-1,D2 ag-1,D2 PAM-2,D2 ag-2,D3 ag,D2 ag-3
Cc1ccc(-n2nc(C)c3c(C(=O)Nc4ccc(Br)c(C)c4)cc(C)nc32)cc1,.,.,1,4,.,.,.
COc1ccc(S(=O)(=O)N2CCC(C(=O)NCCN3CCOCC3)CC2)cc1OC,-9,-6,0,-4,-8,.,.
O=C(O)C1CCCN1S(=O)(=O)c1cccc2nsnc12 (stereo unspecified),-6,-2,45*,-12,0,-10%,-2%
CCN1CCCC1CNC(=O)c1ccccc1Cl (stereo unspecified),.,-13,.,.,-1,.,.
Cc1oc(-c2ccccc2Cl)nc1CS(=O)CC(=O)N1CCN(c2ccccc2)CC1 (stereo unspecified),-16,15,43*,-3,3,0%,4%
CCOc1ccc(NC(=O)NCc2ccccn2)cc1,6,-1,1,10,0,.,.
COc1ccccc1CN(C)C(=O)c1ccc(S(=O)(=O)NCc2ccco2)cc1,1,-7,0,7,-3,.,.
COc1ccc(CCNC(=O)c2ccc3nc(N4CCOCC4)sc3c2)cc1OC,12,5,0,4,-4,.,.
c1ccc(N2CCN(CCc3nnc4n3CCCCC4)CC2)cc1,27,-20,32*,11,5,-2%,8%
CCOc1ccc(S(=O)(=O)N2CCCCC2)cc1NC(=O)Cc1ccc(OC)cc1,.,4,.,.,4,.,.
O=C(NCc1ccccc1)c1ccc(NC(=O)c2nsc3ccccc23)cc1,.,.,0,8,.,.,.
CCOc1ccccc1Oc1ncnc2c1oc1ccccc12,.,.,1,4,.,.,.
CCOc1ccc(CCNC(=O)CS(=O)(=O)Cc2nc(-c3cccc(Cl)c3)oc2C)cc1,.,.,0,26,.,.,.
CCCCn1c(/C=C/c2ccco2)nc2ccccc21,64*,-10,40*,-18,-2,-6%,-1%
CCOC(=O)c1ccc(Nc2ccc(C(C)=O)cc2)cc1,.,5,.,.,3,.,.
COc1ccc(Nc2nc(N)nc(CN3CCC(C)CC3)n2)cc1,-3,-17,0,-6,-3,.,.
O=C(c1noc2c1CCCC2)N1CCCC(N2CCN(c3ccccc3F)CC2)C1 (stereo unspecified),15,-20,41*,-14,2,1%,6%
O=C1CCSC2(C(=O)N(Cc3ccc(F)cc3)c3ccccc32)N1c1cccc(F)c1 (stereo unspecified),.,.,0,1,.,.,.
CCN(CC)CCN1C(=O)C(=O)/C(=C(/O)c2ccc(C)cc2)C1c1ccncc1 (stereo unspecified),9,.,-2,-4,.,.,.
CCC(=O)Nc1ccc2c(c1)nc(CCN1CCN(c3ccccc3)CC1)n2C,21,-9,62*,-22,4,-5%,7%
CSc1ccc(-c2nc3ccc(C)cn3c2Nc2ccccc2C)cc1,.,.,-1,-6,.,.,.
CCc1nc(C)cn1S(=O)(=O)c1cc(C)c(OC)cc1C,-20,-2,64*,-22,-5,5%,3%
Cc1cc(SCC(=O)NCc2ccc(Cl)cc2)nc(=O)[nH]1,.,.,2,-7,.,.,.
Cc1c(NC(=O)CSc2nc3ccccc3c(=O)n2C(C)C)c(=O)n(-c2ccccc2)n1C,-10,2,1,9,0,.,.
CC(Nc1oc(-c2ccco2)nc1C#N)c1ccccc1 (stereo unspecified),-7,-22,-2,-1,-1,.,.
SMILES,D2 antag,D2 PAM-1,D2 ag-1,D2 PAM-2,D2 ag-2,D3 ag,D2 ag-3
O=C(O)Cc1sc(Nc2ccccc2)nc1-c1ccccc1,.,.,0,0,.,.,.
COc1cc2oc3cc(C#Cc4ccc(N)cc4)ccc3c(=O)c2cc1OC,.,-3,.,.,-1,.,.
O=C(Nc1ccc(C(=O)NCCCN2CCCCC2)cc1)C1=CSCCO1,.,-10,.,.,2,.,.
CC(NC(=O)CCC(=O)N1CCCCCC1)c1ccccc1 (stereo unspecified),10,3,44*,-23,0,-1%,-2%
COCCNC(=O)c1cnc2sc(N3CCCCC3)nn2c1=O,.,.,1,-1,.,.,.
COc1ccccc1CCNC(=O)c1cccn1-c1nnc(N2CCCC2)s1,.,.,0,-1,.,.,.
COc1ccc(C)cc1S(=O)(=O)NCCC1=CCCCC1,18,-17,1,7,-3,.,.
COc1cc(C#Cc2c(-c3cncn3C)n(C)c3ccc(-c4cnc(OC)nc4)cc23)cc(OC)c1,7,-20,-1,9,3,-3%,-3%
COc1ccc(CC(=O)NCC2COc3ccccc3O2)cc1 (stereo unspecified),-6,-1,0,4,2,.,.
O=C(NCCCN1CCN(c2ccccc2F)CC1)C1CC(=O)N(C2CCCC2)C1 (stereo unspecified),84*,-2,78*,-18,6,?,?
Cc1ccc(OCC(O)CN2CCN(c3ccccn3)CC2)c(C)c1 (stereo unspecified),64*,21,71*,-27,?,?,?
COc1cc(C(=O)Nc2ccc(-c3nc4ccccc4o3)c(O)c2)cc(OC)c1OC,.,.,0,-17,.,.,.
COC(=O)c1[nH]c2c(c1C)C(=O)CC(c1ccc(OC)c(OC)c1)C2 (stereo unspecified),.,7,.,.,1,.,.
COc1ccc(/C=N/NC(=O)c2nnn(-c3nonc3N)c2-c2cccs2)cc1OC,2,5,0,4,5,.,.
O=C(c1cccs1)N1CCN(Cc2cn[nH]c2-c2ccc(F)cc2F)CC1,53*,7,80*,-26,?,?,?
CCOC(=O)C1CCN(CC(O)COc2ccc(C(C)(C)C)cc2)CC1 (stereo unspecified),26,-7,0,6,?,.,.
CC(=O)Nc1ccc(OCC(O)CN2CCN(c3ccc(C)c(Cl)c3)CC2)cc1 (stereo unspecified),21,-16,0,10,2,.,.
COc1cccc(C(=O)NNC(=S)NC2CCCCC2)c1,31*,-29,56*,-20,-8,-4%,-5%
Cc1ccsc1CN1CCN(c2ccccn2)CC1,77*,?,79*,-24,50*,?,2.5µM*
